Laboratory results from PubChem BioAssay AID1159580 (chemical genetic matrix, 2015).
About 2,000 (36%) of roughly 5,500 compounds were called active. Roughly 18% stayed inconclusive and do not appear here. Cut-off read from the data, not from the text of the source: active = normalized growth mostly below about 0.91 (no sharp cut-off); inconclusive = no clear call, values can overlap the other calls; inactive = mostly above about 0.92. The list shows a part of the results.

Assay: chemical genetic growth profiling, strain panel (AID 1159580);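 note: tested at 20 µM; growth read once vehicle control cultures reached saturation at 30 °C; 1 = growth at the plate median or of vehicle wells; lower values mean less growth of the strain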
Settings: growth OD

Measured: normalized growth

CCOC(=O)[C@H](CCc1ccccc1)N[C@H]1CCc2ccccc2N(CC(=O)O)C1=O
inactive: S. cerevisiae deletion strains, locus YJR075W, strain HOC1, hits give low values 0.994 | S. cerevisiae deletion strains, locus YKL009W, strain mrt4, hits give low values 1 | S. cerevisiae deletion strains, locus YKL068W, hits give low values 0.973 | S. cerevisiae deletion strains, locus YKL085W, strain MDH1 (second series), hits give low values 0.967 | S. cerevisiae deletion strains, locus YKL085W, strain MDH1, hits give low values 0.967 | S. cerevisiae deletion strains, locus YKL160W, strain elf1, hits give low values 0.993 | S. cerevisiae deletion strains, locus YKL190W, strain CNB1, hits give low values 0.989 | S. cerevisiae deletion strains, locus YKR001C, strain vps1, hits give low values 0.983 | S. cerevisiae deletion strains, locus YKR026C, strain gcn3, hits give low values 0.979 | S. cerevisiae deletion strains, locus YKR091W, strain srl3, hits give low values 0.989 | S. cerevisiae deletion strains, locus YLL001W, strain dnm1, hits give low values 0.983 | S. cerevisiae deletion strains, locus YLL026W, hits give low values 0.989 | S. cerevisiae deletion strains, locus YLL041C, strain sdh2, hits give low values 0.986 | S. cerevisiae deletion strains, locus YLR027C, strain aat2, hits give low values 0.982 | S. cerevisiae deletion strains, locus YLR039C, strain RIC1, hits give low values 1.02 | S. cerevisiae deletion strains, locus YLR058C, strain SHM2, hits give low values 0.999 | S. cerevisiae deletion strains, locus YLR102C, strain apc9, hits give low values 0.972 | S. cerevisiae deletion strains, locus YLR113W, strain HOG1, hits give low values 1.01 | S. cerevisiae deletion strains, locus YLR221C, strain rsa3, hits give low values 0.983 | S. cerevisiae deletion strains, locus YLR258W, strain gsy2, hits give low values 0.983 | S. cerevisiae deletion strains, locus YLR262C, strain YPT6 (second series), hits give low values 0.97 | S. cerevisiae deletion strains, locus YLR262C, strain YPT6, hits give low values 0.955 | S. cerevisiae deletion strains, locus YLR268W, strain sec22, hits give low values 0.98 | S. cerevisiae deletion strains, locus YLR320W, strain mms22, hits give low values 0.966 | S. cerevisiae deletion strains, locus YLR330W, strain CHS5, hits give low values 0.986 | S. cerevisiae deletion strains, locus YLR342W, strain FKS1 (second series), hits give low values 1.05 | S. cerevisiae deletion strains, locus YLR342W, strain FKS1, hits give low values 0.956 | S. cerevisiae deletion strains, locus YLR357W, strain rsc2, hits give low values 0.912 | S. cerevisiae deletion strains, locus YLR370C, strain arc18, hits give low values 0.988 | S. cerevisiae deletion strains, locus YLR371W, strain rom2, hits give low values 0.969 | S. cerevisiae deletion strains, locus YLR384C, strain iki3, hits give low values 0.986 | S. cerevisiae deletion strains, locus YLR418C, strain cdc73, hits give low values 0.953 | S. cerevisiae deletion strains, locus YML016C, strain PPZ1, hits give low values 0.98 | S. cerevisiae deletion strains, locus YML032C, strain rad52, hits give low values 0.984 | S. cerevisiae deletion strains, locus YML120C, strain ndi1, hits give low values 0.975 | S. cerevisiae deletion strains, locus YML124C, strain tub3, hits give low values 0.971 | S. cerevisiae deletion strains, locus YMR058W, strain fet3, hits give low values 0.988 | S. cerevisiae deletion strains, locus YMR078C, strain ctf18, hits give low values 0.978 | S. cerevisiae deletion strains, locus YMR125W, strain sto1, hits give low values 0.996 | S. cerevisiae deletion strains, locus YMR129W, hits give low values 0.991 | S. cerevisiae deletion strains, locus YMR205C, strain PFK2, hits give low values 0.974 | S. cerevisiae deletion strains, locus YMR223W, strain ubp8, hits give low values 0.993 | S. cerevisiae deletion strains, locus YMR231W, strain pep5, hits give low values 0.986 | S. cerevisiae deletion strains, locus YMR263W, strain SAP30, hits give low values 0.993 | S. cerevisiae deletion strains, locus YMR307W, strain GAS1, hits give low values 0.939 | S. cerevisiae deletion strains, locus YNL067W, strain RPL9B, hits give low values 0.996 | S. cerevisiae deletion strains, locus YNL071W, strain lat1, hits give low values 0.989 | S. cerevisiae deletion strains, locus YNL128W, strain TEP1, hits give low values 0.984 | S. cerevisiae deletion strains, locus YNL153C, strain GIM3, hits give low values 0.988 | S. cerevisiae deletion strains, locus YNL183C, strain NPR1, hits give low values 0.959 | S. cerevisiae deletion strains, locus YNL209W, strain ssb2, hits give low values 0.98 | S. cerevisiae deletion strains, locus YNL233W, strain BNI4, hits give low values 0.99 | S. cerevisiae deletion strains, locus YNL248C, strain rpa49, hits give low values 0.98 | S. cerevisiae deletion strains, locus YNL250W, strain rad50, hits give low values 0.963 | S. cerevisiae deletion strains, locus YNL271C, strain bni1, hits give low values 0.959 | S. cerevisiae deletion strains, locus YNL298W, strain CLA4, hits give low values 0.968 | S. cerevisiae deletion strains, locus YNL307C, strain MCK1, hits give low values 0.986 | S. cerevisiae deletion strains, locus YNL322C, strain KRE1 (second series), hits give low values 0.967 | S. cerevisiae deletion strains, locus YNL322C, strain KRE1, hits give low values 0.98 | S. cerevisiae deletion strains, locus YNR049C, strain mso1, hits give low values 0.994 | S. cerevisiae deletion strains, locus YNR052C, strain pop2, hits give low values 0.977 | S. cerevisiae deletion strains, locus YOL006C, strain TOP1, hits give low values 1.08 | S. cerevisiae deletion strains, locus YOL012C, strain htz1 1.02 | S. cerevisiae deletion strains, locus YOL147C, strain pex11, hits give low values 0.975 | S. cerevisiae deletion strains, locus YOR001W, strain rrp6, hits give low values 0.989 | S. cerevisiae deletion strains, locus YOR061W, strain CKA2, hits give low values 0.983 | S. cerevisiae deletion strains, locus YOR069W, strain VPS5, hits give low values 0.99 | S. cerevisiae deletion strains, locus YOR070C, strain gyp1, hits give low values 0.982 | S. cerevisiae deletion strains, locus YOR080W, strain dia2, hits give low values 0.973 | S. cerevisiae deletion strains, locus YOR083W, strain WHI5, hits give low values 0.982 | S. cerevisiae deletion strains, locus YOR106W, strain vam3, hits give low values 0.984 | S. cerevisiae deletion strains, locus YOR136W, strain idh2, hits give low values 0.974 | S. cerevisiae deletion strains, locus YOR144C, strain elg1, hits give low values 0.965 | S. cerevisiae deletion strains, locus YOR184W, strain ser1, hits give low values 0.981 | S. cerevisiae deletion strains, locus YOR231W, strain MKK1, hits give low values 0.976 | S. cerevisiae deletion strains, locus YOR265W, strain rbl2, hits give low values 0.987 | S. cerevisiae deletion strains, locus YOR270C, strain vph1, hits give low values 1.04 | S. cerevisiae deletion strains, locus YOR290C, strain snf2, hits give low values 0.993 | S. cerevisiae deletion strains, locus YOR316C, strain cot1, hits give low values 0.959 | S. cerevisiae deletion strains, locus YPL051W, strain arl3, hits give low values 0.978 | S. cerevisiae deletion strains, locus YPL055C, strain LGE1, hits give low values 1.02 | S. cerevisiae deletion strains, locus YPL078C, strain atp4, hits give low values 0.984 | S. cerevisiae deletion strains, locus YPL106C, strain sse1, hits give low values 0.963 | S. cerevisiae deletion strains, locus YPL240C, strain hsp82, hits give low values 0.979 | S. cerevisiae deletion strains, locus YPL241C, strain CIN2, hits give low values 0.983 | S. cerevisiae deletion strains, locus YPL256C, strain CLN2, hits give low values 0.965 | S. cerevisiae deletion strains, locus YPR119W, strain clb2, hits give low values 0.971 | S. cerevisiae deletion strains, locus YPR141C, strain kar3, hits give low values 0.948 | S. cerevisiae deletion strains, locus YPR163C, strain tif3, hits give low values 0.968 | S. cerevisiae deletion strains, locus YPR167C, strain met16, hits give low values 0.978 | S. cerevisiae deletion strains, strain wtn01, hits give low values 0.973 | S. cerevisiae strains, strain wild type, hits give low values 0.98
